In PubChem BioAssay (Tox21):
Records with an inconclusive call do not appear. Calls of active or inactive are those of the source. Unless noted, the call rests on the fitted dose curve; in most records, active means well fitted curve in the direction sought with a large enough effect in the repeat runs; inconclusive means weak or mixed curves; inactive means no such curve, though single readings can be large; an effect the other way counts as inactive or inconclusive.

Assays:
[1] = qHTS assay for small molecule agonists of the p53 signaling pathway (AID 651631; calls by dose curve; further: nearly all actives have a fitted effect of over 15% in size)
Method in brief: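 Read-out is beta-lactamase FRET fluorescence measured 2 h after substrate addition at room temperature, in HCT-116 cells with a p53 response element-driven reporter exposed to compounds for 16 h at 37 °C.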

[2] = qHTS assay for small molecules that induce genotoxicity in human embryonic kidney cells expressing luciferase-tagged ATAD5 (AID 651632); further: nearly all actives have a fitted effect of over 15% in size
Method in brief: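 Concentration-response screen for ATAD5 upregulation in HEK293T luciferase reporter cells; 16 hr treatment at 37C, then luminescence after 30 min with Amplite at room temperature.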

[3] = qHTS assay for small molecule agonists of the p53 signaling pathway - cell viability (AID 651633; calls by dose curve;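 further: p53RE-bla HCT reporter cells with a stable beta-lactamase p53 reporter; series mostly up to about 83 µM; nearly all actives have a fitted effect of over 30% in size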)
Method in brief: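 Viability counter-read: CellTiter-Glo luminescence (30 min, room temperature) in the same p53RE-bla plates. These plates had been exposed to compounds for 16 h at 37 C.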

[4] = qHTS assay for small molecules that induce genotoxicity in human embryonic kidney cells expressing luciferase-tagged ATAD5 - cell viability (AID 651634; calls by dose curve; further: nearly all actives have a fitted effect of over 25% in size)
Method in brief: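 15.5 hr compound or vehicle exposure of HEK293T cells expressing luciferase-tagged ATAD5 at 37C; live-cell protease activity is read by fluorescence after 30 min of CellTiter-Fluor.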

[5] = qHTS assay for small molecule disruptors of the mitochondrial membrane potential - cell viability (AID 720634; calls by dose curve;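 further: human HepG2 liver cancer cells; series mostly up to about 83 µM; nearly all actives have a fitted effect of over 20% in size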)
Method in brief: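 In this qHTS format, HepG2 cells plated overnight were pinned with compound, incubated 1 hr, and assayed for ATP luminescence with CellTiter-Glo after m-MPI dye addition.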

[6] = qHTS assay to test for compound auto fluorescence at 535 nm (green) in HepG2 cells (AID 720675)
[7] = qHTS assay to test for compound auto fluorescence at 460 nm (blue) in HEK293 cells (AID 720678)
Method in brief: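 Cells were seeded and left to adhere for 4-5 hr at 37C. Compounds were then pin-transferred. After an overnight incubation at 37C under 5% CO2, intrinsic fluorescence at 405/460 nm was measured and referenced to triamterene.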

[8] = qHTS assay to test for compound auto fluorescence at 590 nm (red) in HEK293 cells (AID 720679)
Method in brief: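 Each well held 2,000 HEK293 cells in medium containing 10% dialyzed FBS. Following 4-5 hr attachment at 37C, 23 nL test compound or DMSO was added; plates sat overnight, and red fluorescence (540/590nm) was recorded.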

[9] = qHTS assay to test for compound auto fluorescence at 535 nm (green) in HEK293 cells (AID 720680)
[10] = qHTS assay to test for compound auto fluorescence at 535 nm (green) in HEK293 cell free culture (AID 720682)
Method in brief: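 Fluorescein serves as the green reference fluorophore; each compound's intrinsic emission at 535 nm (excitation 485 nm) is reported as an equivalent amount of that dye, measured in serum-containing DMEM without cells.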

[11] = qHTS assay to test for compound auto fluorescence at 590 nm (red) in HepG2 cell free culture (AID 720684)
Method in brief: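 Cell-free; medium MEM + 10% FBS; compound or DMSO added by pintool; read Ex 540/Em 590 nm; Rose Bengal sodium as red reference fluorophore.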

[12] = qHTS assay to test for compound auto fluorescence at 460 nm (blue) in HepG2 cell free culture (AID 720685)
Method in brief: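 Cell-free plates of MEM plus 10% FBS received 23 nL compound or DMSO vehicle; blue-channel (405/460 nm) intensity scored against triamterene as reference fluorophore.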

[13] = qHTS assay to test for compound auto fluorescence at 535 nm (green) in HepG2 cell free culture (AID 720686)
[14] = qHTS assay to test for compound auto fluorescence at 590 nm (red) in HepG2 cells (AID 720674)
Method in brief: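 1 hr compound incubation on HepG2 cells, 37 C, 5% CO2; plate read ex 540 nm / em 590 nm; intensities reported as Rose Bengal sodium equivalents.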

[15] = qHTS assay to test for compound auto fluorescence at 460 nm (blue) in HEK293 cell free culture (AID 720681)
Method in brief: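 Blue fluorescence (Ex 405/Em 460 nm, triamterene-equivalent) was read immediately after pin transfer of compound or DMSO into medium (DMEM, 10% FBS) without cells.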

[16] = qHTS assay to test for compound auto fluorescence at 590 nm (red) in HEK293 cell free culture (AID 720683)
Method in brief: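 Red-channel autofluorescence of compounds in culture medium (DMEM, 10% FBS), no cells, measured at 540/590 nm. Rose Bengal sodium is the reference fluorophore for equivalence.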

[17] = qHTS assay to test for compound auto fluorescence at 460 nm (blue) in HepG2 cells (AID 720687)
Method in brief: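 Blue-channel autofluorescence (Ex/Em 405/460 nm, triamterene-equivalent) was measured after 1 hr compound exposure at 37 C, 5% CO2. Cells were HepG2, plated overnight at 37 C in MEM plus 10% FBS.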

[18] = target: Glucocorticoid receptor (Homo sapiens) (UniProt P04150); assay: qHTS assay to identify small molecule agonists of the glucocorticoid receptor (GR) signaling pathway (AID 720691; active means well fitted activation curve with a large enough effect in the signal ratio in the repeat runs, not every such curve was filed as active; the % refers to the signal ratio)
Chain of Glucocorticoid receptor (Homo sapiens) (P04150 whole entry, looked up): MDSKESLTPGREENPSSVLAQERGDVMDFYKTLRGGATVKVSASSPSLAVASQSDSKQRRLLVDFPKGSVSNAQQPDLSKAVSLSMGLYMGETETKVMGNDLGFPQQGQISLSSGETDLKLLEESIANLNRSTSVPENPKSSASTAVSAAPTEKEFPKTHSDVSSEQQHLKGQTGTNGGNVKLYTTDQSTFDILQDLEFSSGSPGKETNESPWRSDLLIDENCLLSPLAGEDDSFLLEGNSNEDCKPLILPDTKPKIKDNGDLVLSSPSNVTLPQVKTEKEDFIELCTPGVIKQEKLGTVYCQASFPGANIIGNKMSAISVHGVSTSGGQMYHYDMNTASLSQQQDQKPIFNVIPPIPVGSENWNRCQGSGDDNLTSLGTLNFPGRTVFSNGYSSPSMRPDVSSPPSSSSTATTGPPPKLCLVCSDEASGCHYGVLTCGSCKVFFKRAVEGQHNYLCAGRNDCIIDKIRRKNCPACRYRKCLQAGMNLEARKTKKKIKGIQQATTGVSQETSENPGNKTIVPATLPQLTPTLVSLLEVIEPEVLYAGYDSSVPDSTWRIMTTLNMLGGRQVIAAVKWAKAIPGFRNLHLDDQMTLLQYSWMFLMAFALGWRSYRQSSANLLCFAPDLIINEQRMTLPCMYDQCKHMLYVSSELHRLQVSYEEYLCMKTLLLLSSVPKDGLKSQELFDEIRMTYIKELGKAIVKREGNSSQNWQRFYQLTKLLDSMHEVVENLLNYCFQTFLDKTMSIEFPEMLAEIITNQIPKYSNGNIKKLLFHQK
Method in brief: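 Measures GR pathway activation through a GRE-beta-lactamase reporter stably integrated in HeLa cells, with 18 h compound treatment at 37 C and fluorescence detection using a FRET substrate.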

[19] = target: Glucocorticoid receptor (Homo sapiens) (UniProt P04150); assay: qHTS assay to identify small molecule antagonists of the glucocorticoid receptor (GR) signaling pathway (AID 720692; active means well fitted inhibition curve with a large enough effect in the signal ratio in the repeat runs, not every such curve was filed as active; the % refers to the signal ratio)
Method in brief: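 Tox21 10K library screened in concentration-response for blockade of dexamethasone (5 nM final)-induced GRE-bla reporter activity in HeLa cells; 18 h treatment, fluorescence read.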

[20] = qHTS assay for small molecule disruptors of the mitochondrial membrane potential (AID 720635)
Method in brief: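 Mitochondrial membrane potential tracked with Mito-MPS dye, red aggregates (ex 540/em 590 nm) against green monomers (ex 490/em 535 nm). Compound treatment 1 hr at 37C, dye 30 min in HepG2.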
On the % scale 0 is the no-effect control and ±100 the full control effect.

Nc1ccccc1S(=O)(=O)O
inactive: outcome [1] | Potency [2] | outcome [3] | Potency [4] | Potency [5] | outcome [6] | outcome [7] | outcome [8] | outcome [9] | outcome [10] | outcome [11] | outcome [12] | outcome [13]

CC(=O)CC(C)(C)C1CCCCC1
inactive: outcome [1] | Potency [2] | outcome [3] | Potency [4] | Potency [5] | outcome [14] | outcome [6] | outcome [7] | outcome [8] | outcome [15] | outcome [10] | outcome [16] | outcome [11] | outcome [12] | outcome [13] | outcome [17]

CC/C=C\CCOC(C)=O
inactive: outcome [1] | Potency [2] | outcome [3] | Potency [4] | Potency [5] | outcome [14] | outcome [6] | outcome [7] | outcome [8] | outcome [9] | outcome [10] | outcome [11] | outcome [12] | outcome [17] | Potency [18] | Potency [19]

O=C(CCCN1CCC(O)(c2cccc(C(F)(F)F)c2)CC1)c1ccc(F)cc1
inactive: outcome [1] | Potency [2] | outcome [3] | Potency [4] | Potency [5] | outcome [6] | outcome [7] | outcome [8] | outcome [9] | outcome [15] | outcome [10] | outcome [16] | outcome [12] | outcome [17] | Potency [18] | Potency [19]

COc1cc(C(=O)N2CCCCCCC2)cc(OC)c1OC
inactive: outcome [1] | Potency [2] | outcome [3] | Potency [4] | Potency [5] | outcome [6] | outcome [7] | outcome [9] | outcome [15] | outcome [10] | outcome [16] | outcome [11] | outcome [12] | outcome [13] | outcome [17]

C[C@@H]1CCN(C(=O)[C@H](CCCN=C(N)N)NS(=O)(=O)c2cccc3c2NC[C@H](C)C3)[C@@H](C(=O)O)C1
inactive: outcome [1] | Potency [2] | outcome [3] | Potency [4] | Potency [5] | outcome [6] | outcome [7] | outcome [8] | outcome [9] | outcome [15] | outcome [10] | outcome [16] | outcome [11] | outcome [12] | outcome [13] | outcome [17]

Cc1cc2c(cc1S(N)(=O)=O)S(=O)(=O)CCC2
inactive: outcome [1] | Potency [2] | outcome [3] | Potency [4] | Potency [5] | outcome [6] | outcome [7] | outcome [8] | outcome [10] | outcome [16] | outcome [11] | outcome [12] | outcome [13] | outcome [17] | Potency [18] | Potency [19]

CC(C)(C)NCCNC(C)(C)C
inactive: outcome [1] | Potency [2] | outcome [3] | Potency [4] | Potency [5] | outcome [6] | outcome [7] | outcome [8] | outcome [9] | outcome [15] | outcome [10] | outcome [16] | outcome [11] | outcome [12] | outcome [13] | outcome [17]

CCC(C)S (stereo not drawn)
inactive: activation [1] -2.85% [at 3.72 µM] | activation [2] 1.12% [at 3.63 µM] | activity change, negative = cytotoxicity [3] -9.49% [at 3.63 µM] | activity, negative = cytotoxicity [4] -7.36% [at 3.63 µM] | activity change, negative = cytotoxicity [5] 9.33% [at 3.63 µM] | fluorescence, relative to Rose Bengal [14] -0.0609% [at 3.72 µM] | fluorescence, % of fluorescein control [6] -0.0052% [at 3.72 µM] | fluorescence, % of triamterene [7] 0.0233% [at 3.72 µM] | fluorescence, % of fluorescent control [8] 0.243% [at 3.72 µM] | fluorescence, % of fluorescent control [15] 0.0638% [at 3.72 µM] | activity change [10] -0.0524% [at 3.72 µM] | fluorescence, % of fluorescent control [16] -0.0589% [at 3.72 µM] | fluorescence, % of Rose Bengal [11] -0.203% [at 3.72 µM] | fluorescence, % of fluorescent control [12] -0.0422% [at 3.72 µM] | fluorescence, % of fluorescein control [13] 0.0002% [at 3.72 µM] | fluorescence, % of fluorescent control [17] -0.0637% [at 3.72 µM] | activation [18] -0.406% [at 3.1 µM] | activity change, negative = inhibition [19] 1.31% [at 3.15 µM]

CCOC(=O)[C@H](CCc1ccccc1)N[C@@H](C)C(=O)N1[C@H](C(=O)O)C[C@@H]2CCC[C@@H]21
inactive: outcome [1] | Potency [2] | outcome [3] | Potency [4] | Potency [5] | outcome [14] | outcome [6] | outcome [7] | outcome [10] | outcome [16] | outcome [11] | outcome [12] | outcome [13] | outcome [17] | Potency [18]

O=C1NC(=O)[C@@]2(CCOc3ccc(F)cc32)N1
inactive: outcome [1] | Potency [2] | outcome [3] | Potency [5] | Potency [20] | outcome [14] | outcome [6] | outcome [7] | outcome [8] | outcome [9] | outcome [15] | outcome [10] | outcome [16] | outcome [11] | outcome [12] | outcome [13] | outcome [17]

N=c1nc(N2CCCCC2)cc(N)n1O
inactive: outcome [1] | Potency [2] | outcome [3] | Potency [5] | Potency [20] | outcome [14] | outcome [6] | outcome [7] | outcome [8] | outcome [9] | outcome [15] | outcome [10] | outcome [16] | outcome [11] | outcome [12] | outcome [13] | Potency [18] | Potency [19]

CCCCCOC(=O)CCCCC
inactive: outcome [1] | Potency [2] | outcome [3] | Potency [5] | outcome [14] | outcome [6] | outcome [7] | outcome [8] | outcome [9] | outcome [15] | outcome [10] | outcome [16] | outcome [11] | outcome [12] | outcome [17] | Potency [18]

CC(C)=CCCC(C)CC(=O)O (stereo not drawn)
inactive: Potency [2] | outcome [3] | Potency [4] | Potency [5] | Potency [20] | outcome [14] | outcome [6] | outcome [7] | outcome [9] | outcome [16] | outcome [11] | outcome [12] | outcome [13] | outcome [17] | Potency [18]
